Where “and” joins values, the source holds several entries; their conditions need not be identical. Equal entries are not always repeated. About 83,000 compounds went through this panel and 20% of them were active in at least one assay; those are over-represented in the sample as a whole.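 Negative percent growth values reflect cell death: -40 means 40% of the cells present at the start died, and -100 means all died.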 A number with no mark means an inactive call. Calls of active or inactive are those of the source.

In the experiment the test system is SK-MEL-28 melanoma. The experiment in a line: NCI-60 one-dose screen, 48 h (100 = growth as untreated, 0 = no growth, -100 = all killed). The following applies: 10 µM unless noted. The protocol: Growth inhibition of the SK-MEL-28 human tumor cell line is measured as a screen for anti-cancer activity. Cells are grown in 96 well plates and exposed to the test compound for 48 hours. Compounds are tested at a single concentration, which is 10^-5 M for most compounds. The reported endpoint is percent growth (GI% or GIPRCNT), where numbers from 0 - 100% represent growth inhibition, and numbers from -100% - 0 represent cell death. For example, a value of 40 represents 60% growth inhibition. A value of 0 means no net growth occurred over the course of the experiment. A value of -40 indicates 40% of cells at the beginning of the experiment died by the end of the experiment. A value of -100 means all cells are dead at the end of the experiment.
NCI-60 Human Tumor Cell Lines Screen was performed using the standard one-dose NCI protocol, which is described in more detail at https://dtp.cancer.gov/discovery_development/nci-60/default.htm.
Compounds with GIPRCNT values below 10 were considered active. Activity score was based on GIPRCNT using the following formula: […]
Score is 0 for GIPRCNT values of 100 or above, 50 for GIPRCNT values of 0, and 100 for GIPRCNT values of -100.
In the case of `COc1cc(-c2ccc(N)c(OC)c2)ccc1N`, the growth was 111%.

Turning to `O=[P+](O)c1cccnc1`, the growth was 106%.

As for `COc1ccc(/C=C(/C)[N+](=O)[O-])cc1OC`, the growth was -50.9% (active) and 4.89% (active).

As for `O=Cc1cn(Cc2ccccc2)c2ccccc12`, the growth was 216%.

Regarding `O=C1CN2CCC1CC2`, the growth is 119%.

As for `CSc1cc(/C=C(\C)[C@@H]2C[C@@H]3O[C@]3(C)CCC[C@H](C)[C@H](O)[C@@H](C)C(=O)C(C)(C)[C@@H](O)CC(=O)O2)n(CCNC(=O)OC(C)(C)C)n1`, the growth was 79%.

In the case of `c1ccc2c(c1)O[As](O[As]1Oc3ccccc3O1)O2`, the growth was 44.4%.

For `c1ccc2c(c1)sc1ccccc12`, the growth is 105%.

For `C[C@]12CC[C@H]3[C@@H](CC=C4c5nc(-c6ccc(Br)cc6)sc5CC[C@@]43C)[C@@H]1CC[C@@H]2O`, the growth was 90.1%.

Consider `C#COc1cccc(Nc2ncnc3cc(NC(=O)CF)ccc23)c1`, for which the growth was 60.4% [6.25 µM].

Turning to `CCOC(=O)c1cncn1C(C)c1ccccc1` (stereo not given), the growth is 114%.

In the case of `CC[C@H](CC[C@@H](C)[C@H]1CC[C@H]2[C@@H]3CC[C@H]4C[C@]5(CC[C@]4(C)[C@H]3CC[C@]12C)OO[C@](C)(C(F)(F)F)O5)C(C)C`, the growth was 89.9%.

Take `COc1ccc(N(CC(=O)NCCC[Te]c2ccccc2)C(=O)c2ccccc2)cc1`: the growth is 145%.

In the case of `C[C@]12CC[C@H](O)C[C@@H]1CC[C@@H]1[C@@H]2CC[C@]2(C)OC(=O)CC[C@@H]12`, the growth is 105%.

Consider `ClC1OC(Cl)(Cl)C(Cl)(Cl)OC1(Cl)Cl` (stereo not given), for which the growth is 106%.

In the case of `Cc1cc(N(CCCl)CCCl)ccc1C=Nc1ccc(-c2csc(-c3ccccc3)n2)cc1`, the growth is 105%.

For `O=[N+]([O-])c1ccc(CI)cc1`, the growth was 104%.

As to `COc1cc2c(c(OC)c1OC)-c1ccc(O)cc1[C@@H](NC(C)=O)CC2`, the growth was 52.3% and 40%.

Regarding `CC[C@H](C)[C@H](NC(=O)[C@H]1CCCCN1C)C(=O)N(C)[C@H](C[C@@H](OC(C)=O)c1nc(C(=O)N[C@@H](Cc2ccccc2)C[C@H](C)C(=O)O)cs1)C(C)C`, the growth was 50.6%.

As for `Cc1cc2c(cc1-c1ccnc(/C=C/C(=O)O)c1)C(C)(C)CCC2(C)C`, the growth is 92.9%.

Take `CN1C2CCC1[C@@H](COC(=O)c1ccccc1)[C@@H](O)C2` (stereo not given in full): the growth was 128%.

`ClCc1ccc(Cl)c(Cl)c1`: the growth is 111%.

Regarding `CCOC(=O)P(=O)(OCC)OCC`, the growth was 106%.

Regarding `O=C(O)C(F)F`, the growth was 116%.

`CCOC(=O)c1ccccc1C(=O)OCC`: the growth was 114%.

For `O=NN1CCCCC1`, the growth was 110%.

Take `CCOP(=O)(NC)OCC`: the growth was 104%.

With `CC[PH+](CC)CC.O=COC1OC([S-])C(OC=O)C(OC=O)C1OC=O.[Au+]` (stereo not given), the growth is -92.1% (active).

In the case of `S=P(SP(=S)(c1ccccc1)c1ccccc1)(c1ccccc1)c1ccccc1`, the growth is 111%.

For the compound `CCCC1CCCCC12C(=O)NC(=O)NC2=O` (stereo not given), the growth was 103% and 114%.

`CC1=CC(=Nc2ccc(N(CCCl)CCCl)cc2)C=C(C)C1=O`: the growth is 26.3%.

With `CN(C)c1ccc(C=C2C(=O)NC(=O)NC2=O)cc1`, the growth was 92.5%.

With `O=C(O)C1C(C(=O)O)C2(Cl)C(Cl)=C(Cl)C1(Cl)C2(Cl)Cl` (stereo not given), the growth is 108%.

As to `C=C[Se]CC(=O)/C=C/c1ccccc1`, the growth was 96.1%.

`CC(=O)C(N)Cc1ccccc1` (stereo not given): the growth is 114%.

Regarding `CC1=C(C)C(=O)O[C@@H]([C@](C)(O)[C@]2(O)CC[C@@]3(O)[C@@H]4C[C@H]5O[C@]56CC=CC(=O)[C@]6(C)[C@H]4CC[C@]23C)C1`, the growth is 1.96% (active).

In the case of `Nc1nc(=S)nc(N)[nH]1`, the growth was 100%.

In the case of `COC(=O)[C@@H](C)C[C@H](Cc1ccccc1)NC(=O)c1cccc([C@@H](C[C@H](C(C)C)N(C)C(=O)[C@@H](NC(=O)[C@H]2CCCCN2C)C2CC2)OC(C)=O)n1`, the growth is 62%.

Consider `CN1CCC2(CC1)C(C#N)C(=O)NC(=O)C2C#N` (stereo not given), for which the growth is 95.1%.

In the case of `O=C(O)C(O)c1ccc(Cl)cc1` (stereo not given), the growth is 106% and 109%.

Values taken from PubChem BioAssay (NCI).
